Our source for the inhibition values is PubChem BioAssay AID1578 (Sanford-Burnham Center for Chemical Genomics, 2009).

What is called inhibition is the drop in the measured response relative to a control, in per cent.

Among all 290,000 compounds or so, about 3,000 (1%) were called active. Only a selection was taken, and actives are over-represented in it overall. A number with no mark means an inactive call. Rule as the data show it: active = inhibition mostly above about 36% (no sharp cut-off); inactive = mostly below about 34%.

The assay can be described thus: inhibition of NOD1-driven NF-kB reporter – cell-based, luminescence, uHTS, primary screen (AID 1578).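 Also: HEK-293T reporter cells stimulated with the NOD1 agonist gamma-tri-DAP.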 The following applies: NOD1-driven NF-kB luciferase reporter cells, at 4 µM, hits give high values. A general note: In a reporter assay the amount or activity of a reporter protein is the signal.
Regarding `O/C=c1\ccc2cccc3nc(C(F)(F)F)nc1c23`, the inhibition was 38% (active).

As to `NC(=O)C1(N2CCCCC2)CCN(C(=S)Nc2ccc(S(N)(=O)=O)cc2)CC1`, the inhibition is -18.7%.

In the case of `Oc1ccc(NC(=S)N=Nc2c(O)[nH]c3ccccc23)cc1`, the inhibition is -25.5%.

On to `COc1ccc(NC(=O)Cc2nnc(SCC(=O)NC3CCCCC3C)n2C)cc1` (centres undefined), for which the inhibition was 17.2%.

Regarding `CC(C)Cc1nc(N2CCN(C(=O)c3ccco3)CC2)c(C#N)c2c1CCC2`, the inhibition was -0.7%.

`O=C(NCc1ccccc1)c1cnsn1`: the inhibition is -16.6%.

Take `O=C(Nc1ccc(Br)c(C(F)(F)F)c1)c1ccccc1`: the inhibition is 7.5%.

`O=C(c1cc2ccccc2oc1=O)N(c1ccccc1)C1C=CS(=O)(=O)C1` (centres undefined): the inhibition was 5.4%.

Take `Cc1cc(C)c(C#N)c(SCC(=O)c2ccc(Cl)cc2Cl)n1`: the inhibition was 68.6% (active).

In the case of `CCN(C(=O)Cn1c(=O)oc2ccccc21)C1CCS(=O)(=O)C1` (centres undefined), the inhibition is -9.7%.

As to `O=C(NCc1cccnc1)c1ccc2c(c1)C(=O)N(Cc1ccccc1)C2=O`, the inhibition is -4.4%.

For `O=c1c(=Nc2ccccc2O)c(=O)c2ccccc12`, the inhibition is -41.2%.

Turning to `O=C(Cc1cccs1)NCCSc1c(-c2ccc(Cl)cc2)[nH]c2ccccc12`, the inhibition is 30.7%.

As for `COCCn1c(C)cc(/C=C2/NC(=O)N(Cc3ccc(C)cc3)C2=O)c1C`, the inhibition is -2.2%.

As for `Cc1ccc(NC(=O)Nc2cnc3ccccc3c2)cc1`, the inhibition is -44.8%.

Turning to `O=C(NCC1COc2ccccc2O1)C1CCCN(S(=O)(=O)c2cccc3cccnc23)C1` (centres undefined), the inhibition was 22.5%.

`C=CCSC1=C(C#N)C(c2ccccc2Cl)C(C(=O)c2cccs2)C(O)(C(F)(F)F)N1` (centres undefined): the inhibition was 63.3%.

On to `Cc1cc(C)cc(-n2ncc3c2CCCC3NC(=O)C2(C(N)=O)CC2)c1` (centres undefined), for which the inhibition was -11.6%.

In the case of `N=c1ccn(Cc2ccc(Cl)c(Cl)c2)cc1`, the inhibition is 79.2% (active).

Turning to `Cc1ccccc1S(=O)(=O)Cc1ccc(C(=O)NCc2ccco2)o1`, the inhibition was -5.4%.

Regarding `COCCN1Cc2cccc(C(=O)Nc3cccc(-c4nc5ccccc5[nH]4)c3)c2C1=O`, the inhibition was -5.5%.

Consider `Cc1csc2c(NC3CCN(Cc4ccccc4)CC3)ncnc12`, for which the inhibition was 5%.

`S=C(Nc1ccccc1)N1CCOCCOCCN(C(=S)Nc2ccccc2)CCOCCOCC1`: the inhibition was -11%.

On to `O=C(O)c1cccc(-c2nc3ccccc3[nH]2)c1`, for which the inhibition is 61.9% (active).

Take `C=CCSc1nnc(N2C(=O)C(O)=C(C(=O)c3ccco3)C2c2ccccc2F)s1` (centres undefined): the inhibition is -10.7%.

As to `CC(Cl)C(=O)c1ccc2c(c1)CCN2C(=O)C1CC1` (centres undefined), the inhibition is 43.8%.

As to `COc1cc(/C=N/Nc2cccc3cccnc23)cc(OC)c1O`, the inhibition was 50.8% (active).

As to `CCOc1cc(/C=C2\COc3ccccc3C2=O)cc(Br)c1OCC(=O)N(C)C`, the inhibition is 54.9% (active).

On to `COc1ccc(/C(C)=N/NC(=O)c2ccc(NS(=O)(=O)c3cccs3)cc2)cc1`, for which the inhibition is -9.8%.

Turning to `O=C(NNC(=S)Nc1ccccc1C(F)(F)F)C1CC1`, the inhibition was -0.9%.

Take `O=[N+]([O-])c1ccccc1C1Nc2cccc3cccc(c23)N1`: the inhibition is 105% (active).

In the case of `CC1=Nc2cc(C(=O)NCCCOC(C)C)ccc2Sc2ccccc21`, the inhibition is 3.6%.

For `O=C(COc1ccc(Cl)cc1)NCCCn1ccnc1`, the inhibition is -7.5%.

Turning to `Cc1ccc(NC(=O)CSc2nc(N)c3c4c(sc3n2)CSC(C)(C)C4)cc1`, the inhibition was 22.5%.

As for `N#CC1(c2ccccc2)CCCN1C(=O)c1ccco1` (centres undefined), the inhibition was 7.3%.

In the case of `CCOC(=O)Cc1nn(C(C)C)c(=O)c2ccccc12`, the inhibition is -21.4%.

On to `Cc1ccc(N2C(=O)/C(=C/c3cccnc3)SC2=S)cc1`, for which the inhibition was 56.2%.

Consider `Fc1ccccc1NC(=S)NCCc1ccccc1`, for which the inhibition was 11.7%.

As for `Oc1c(N=Nc2ccccn2)ccc2ccccc12`, the inhibition was 96.4% (active).

Regarding `CCN(CC)S(=O)(=O)c1ccc2c(c1)c(=O)c(C(=O)NCCOC)cn2C`, the inhibition is -12.6%.

With `Cc1oc2c(c1C(=O)O)C(=O)c1ccccc1C2=O`, the inhibition is -30.8%.

`Cc1nn(C)c(Cl)c1NC(=O)OCc1ccc(Cl)cc1Cl`: the inhibition is 68.3% (active).

Turning to `Cc1ccc(C(=O)CSc2nnc(-c3ccccc3N)n2C)cc1`, the inhibition is 101% (active).

Regarding `O=C1c2ccccc2C(=O)C12OC2c1cccc2ccccc12` (centres undefined), the inhibition is -22.4%.

With `CC(=O)c1ccc(NC(=O)Nc2ccc3c(c2)nc(C)n3C)cc1`, the inhibition is -18.8%.

Take `O=C(c1ccccn1)c1conc1C(=O)c1ccc(Br)cc1`: the inhibition was 0.5%.

As for `CC(C)(C)NC(=O)C1CCN(S(=O)(=O)c2cccc(C(F)(F)F)c2)CC1`, the inhibition was -13.7%.

In the case of `O=C(O)c1ccc(CNCc2cccc(Oc3ccccc3)c2)cc1`, the inhibition is -4.9%.

Regarding `COc1ccc2c(CC(=O)NCCN3C(=O)S/C(=C\c4cccnc4)C3=O)coc2c1`, the inhibition is 68% (active).

`O=C(O)c1cccc(NC(=O)c2cccc(S(=O)(=O)N3CCc4ccccc43)c2)c1`: the inhibition is 29.9%.

Turning to `COc1ccc(-c2csc3ncnc(N4CCN(c5ccccc5Cl)CC4)c23)cc1`, the inhibition is -4.5%.

`CCOC(=O)Cn1nc(-c2ccccc2)c2ccccc2c1=O`: the inhibition is -6.3%.

Regarding `N#CCSc1nc2ccccc2c(=O)n1CCC(=O)NCCc1ccccc1`, the inhibition is 32.7%.

Take `COc1ccc(C(=O)Nn2c(SCC(=O)c3ccccc3)nc3ccccc3c2=O)cc1`: the inhibition was 43.6%.

Take `CN(Cc1cccs1)c1nc(-c2cccnc2)nc2ccccc12`: the inhibition is -37.4%.

In the case of `Cc1ccc(N2CC(C(=O)N3CCCc4ccccc43)CC2=O)cc1` (centres undefined), the inhibition was -10.4%.

In the case of `Cc1ccccc1NC(=O)c1ccc(-c2ccc(Cl)cc2Cl)o1`, the inhibition is -41.4%.

For the molecule `CC(=O)C1=C(C)NC(C)=C(C(C)=O)C1c1ccccc1`, the inhibition was -20.8%.

For `CCCNC(=S)NC1CC2CCC(C1)N2Cc1ccccc1` (centres undefined), the inhibition is 0.5%.
